Screening data: PubChem, National Center for Advancing Translational Sciences (NCATS)
D2 PAM-1 = potentiates the human D2 dopamine receptor allosterically. 360,000 compounds, 0.23% hits. P14416. DiscoveRx D2 beta-arrestin cells, luminescence, 90 min; 100% = 57 uM dopamine signal. potentiation, % (test concentration not listed). AID 624464; in the data active means potentiation above about 50%; inconclusive means mostly about 30% to 49%
Target sequence (P14416 whole entry, looked up): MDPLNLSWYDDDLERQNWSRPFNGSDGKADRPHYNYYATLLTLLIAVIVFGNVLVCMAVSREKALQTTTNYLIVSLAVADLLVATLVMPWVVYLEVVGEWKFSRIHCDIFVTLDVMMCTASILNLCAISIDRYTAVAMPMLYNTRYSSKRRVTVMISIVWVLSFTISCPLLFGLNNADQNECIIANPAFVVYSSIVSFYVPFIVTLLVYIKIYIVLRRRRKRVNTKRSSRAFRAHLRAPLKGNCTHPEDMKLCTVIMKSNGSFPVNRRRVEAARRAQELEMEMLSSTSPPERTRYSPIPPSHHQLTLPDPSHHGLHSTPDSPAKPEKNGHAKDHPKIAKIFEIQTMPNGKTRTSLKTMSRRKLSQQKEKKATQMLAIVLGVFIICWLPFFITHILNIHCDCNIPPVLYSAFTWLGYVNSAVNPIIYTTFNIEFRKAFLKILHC
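D2 cells co-treated with compound plus 50 nM dopamine (EC20) for 90 min at 37 deg C to detect potentiation. Beta-arrestin recruitment was read as enzyme-fragment luminescence after 1 h at ambient temperature. Full response was set by 57 uM dopamine.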
D2 ag-1 = agonists of human D2 dopamine receptor; P14416; HEK293 T-REx D2 cells, calcium flux agonist mode; activation, % at 2 µM; 340,000 compounds, 0.53% hits;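 active means activation over 3 SD above normal in the single-dose calcium agonist read, cut at about 30% in these data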; further: 0% is about no effect
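Agonism scored from kinetic calcium signal (1 read/sec, 180 s) following compound pin transfer, after a 10 s baseline. Cells: HEK293 Trex line expressing inducible D2 receptor coupled to calcium, dye-loaded after overnight culture at 30 C.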
D2 PAM-2 = positive allosteric modulators of human D2 dopamine receptor. P14416. 340,000 compounds, 0.34% hits. HEK293 T-REx D2, calcium flux, EC20 dopamine potentiation. potentiation, % at 10 µM;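 active means potentiation over 3 SD above the plate norm, cut at about 30% in these data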; further: 0% is about no effect
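Potentiation of an EC20 dopamine calcium response is measured in a force-coupled, tetracycline-inducible Hek293 Trex D2 line. Compound-only kinetic reads over 180 s flag agonists before dopamine addition.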
D2 ag-2 = agonists of human D2 dopamine receptor (beta-arrestin). P14416. DiscoveRx PathHunter D2 beta-arrestin, luminescence, 90 min; 100% = 57 uM dopamine signal. activation, % (no concentration beside the values). 360,000 compounds, 0.084% hits. AID 624465; in the data active means activation above about 40%; inconclusive means between about 15% and that limit
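DiscoveRx PathHunter D2 beta-arrestin cells (2,100/well) attached overnight, then compound-stimulated 90 min at 37 C in HBSS/10 mM HEPES/0.1% Tween-20 buffer; beta-galactosidase complementation read by luminescence after 1 h at ambient temperature. Dopamine 57 uM final (EC100) as control.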
D2 antagonist = antagonists of human D2 dopamine receptor; AID 485344; HEK293 TREx D2 cells, calcium flux, dopamine EC80; P14416; 340,000 compounds, 2% hits; inhibition, % at 10 µM; in the data active means inhibition above about 30%; inactive means below that, where a call was filed; further: 0% is about no effect
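Tetracycline-induced HEK293 TREx cells expressing D2 receptor forced-coupled to calcium signalling, loaded with no-wash calcium dye. Compounds added and calcium flux read 180 s, then dopamine added at EC80 and read a further 180 s.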
An asterisk follows results filed as active; ? = inconclusive; · = no result given. An excerpt weighted towards active compounds, which were near 2.4% of everything screened.

SMILES	D2 PAM-1	D2 ag-1	D2 PAM-2	D2 ag-2	D2 antagonist
CCOc1ccccc1NC(=O)C(c1ccccc1)N1Cc2ccccc2C1=O (stereo not given)	·	0.3	2.6	·	·
CCOC(=O)C1CCN(c2c(C(=O)c3ccc(OCC)cc3)cnc3ccc(OC)cc23)CC1	·	-0.3	-10.5	·	·
Cc1cc(C)c(Cn2c(CCNC(=O)c3ccco3)nc3ccccc32)c(C)c1	·	·	-7.8	·	·
O=C(NCCNC(=O)c1ccc(-c2ccc(Cl)c(Cl)c2)o1)c1cnccn1	5.7	-0.7	102.0*	7.9	-18.0
Cn1c(N)c(C(=O)/C=C/c2ccccc2)c(=O)[nH]c1=O	-2.0	0.8	4.8	-1.1	53.6*
CCn1nc(C)c(CN2CCC(C(=O)Nc3cccc(-c4cccc(F)c4)c3)CC2)c1C	-4.6	-1.7	-18.3	2.5	37.8*
N#Cc1cnc(SCC(=O)Nc2ccccc2C(F)(F)F)nc1N	-7.4	1.3	-0.7	-0.3	32.0*
Brc1ccc(-c2noc(COc3ccc4c(c3)CCC4)n2)o1	-1.2	0.5	-5.0	3.7	42.7*
Cc1nc2scc(C)n2c(=O)c1S(=O)(=O)NCC1CCN(Cc2ccc(F)cc2)CC1	-27.5	0.7	-7.9	-4.2	34.2*
O=C(C1CCN(S(=O)(=O)c2cccc3nsnc23)CC1)N1CCn2c1nc1ccccc12	-58.1	·	·	-16.7	·
CCCCn1c(=O)[nH]c2nc3cc(N)ccc3nc2c1=O	22.3	61.2*	-9.2	-3.2	-24.2
COc1ccccc1N1CCN(S(=O)(=O)c2c(C)[nH]c(C)c2C(=O)N2CCCC2)CC1	-10.0	0.2	27.4	-2.0	30.7*
Cc1ccccc1NC(=O)C1(C)Cc2ccccc2C(=O)O1 (stereo not given)	-5.9	1.6	33.5*	-2.5	-9.8
CCOC(=O)CNC(=O)Cn1nc(N2CCN(c3ccccc3)CC2)ccc1=O	·	0.3	5.3	·	·
COc1ccc(OC)c(NC(=O)c2cc3c(n(-c4ccc(Cl)cc4)c2=O)CC(C)(C)CC3=O)c1	·	0.7	-2.7	·	·
CC[C@H](C)[C@H](NC(N)=O)C(=O)NCCc1ccc(OC)cc1	-3.3	-0.3	-4.9	-2.7	11.4
CCCC(=O)N1c2ncnn2C2(CCCCC2)[C@@H]2CCCC[C@@H]21	·	0.4	2.8	·	·
CCc1cccc(NC(=O)COC(=O)c2cn(CC)c3nc(C)ccc3c2=O)c1	·	0.0	-9.5	·	·
CCOC(=O)C1CCCN(CC(=O)Nc2c(C(=O)OC)[nH]c3ccccc23)C1 (stereo not given)	-36.9	·	·	-2.9	·
C[C@H](CO)N1C[C@H](C)[C@@H](CN(C)C(=O)c2ccc3c(c2)OCO3)Oc2cc(/C=C/c3ccccc3)ccc2S1(=O)=O	-4.1	·	·	3.0	·
Nc1ccc2nc3c(=O)n(CCc4ccccc4)c(=O)[nH]c3nc2c1	27.3	94.9*	-10.7	6.0	-45.1
COC(=O)c1sc(S(=O)(=O)Nc2ccc(C)cc2)c(C(=O)OC)c1C	1.5	5.1	32.4*	-3.7	3.9
C=CCn1c(=O)c(C#N)cc2c(=O)n3ccccc3nc21	-7.2	0.0	1.3	-1.1	57.8*
COc1cccc(-c2nc(-c3ccccc3)c(-c3ccccc3)[nH]2)c1OCC(=O)O	65.4*	1.1	-3.9	4.8	-5.9
Cc1cccc(NC2=NCC(=O)N2CCc2ccccc2)c1	-17.3	1.6	2.2	-4.9	37.3*
SMILES	D2 PAM-1	D2 ag-1	D2 PAM-2	D2 ag-2	D2 antagonist
Oc1ccc(NCc2ccc(OCc3ccccc3)cc2)cc1	13.5	-1.0	7.6	40.2*	-4.8
CCc1ccc2oc(-c3ccc(NC(=O)c4cccc(Cl)c4Cl)cc3)nc2c1	·	2.4	1.4	·	·
CCCn1c(SCC(=O)NNC(=O)c2ccccc2)nnc1-c1cccnc1	-16.0	-1.5	3.8	-2.9	31.5*
CN1C(=O)/C(=C\c2ccc(N(C)C)cc2)OC1=S	-3.9	86.3*	-19.7	-0.7	47.5*
Cc1ccccc1N1CCN(Cc2cc3c(cc2[N+](=O)[O-])OCO3)CC1	-40.6	0.3	-0.1	4.7	-20.2
Cc1cc(Nc2ccccc2)nn1C(=O)c1ccc([N+](=O)[O-])cc1	55.7*	0.3	-4.7	3.6	0.9
c1ccc(-c2nc(NCc3ccco3)c3oc4ccccc4c3n2)cc1	-6.7	-0.2	33.0*	-0.1	-5.8
CCCCn1c(N)c(N(CCOC)C(=O)c2cc(S(=O)(=O)N3CCOCC3)ccc2Cl)c(=O)[nH]c1=O	0.7	·	·	1.4	·
Cc1cc(N/N=C/c2ccc(O)cc2O)nc(-c2ccccc2O)n1	?	-0.4	1.8	41.5*	-8.9
Cc1ccc(CN2C(=O)N(c3ccc(F)cc3)C(=O)C2CC(=O)Nc2ccc(Cl)cc2)cc1 (stereo not given)	·	0.6	-24.3	·	·
CC(=O)Nc1ccc(/C=C2\Sc3ccccc3C2=O)cc1	56.5*	2.6	-9.4	?	23.1
CCN(CC)CCNC(=O)c1sc2nc3n(c(=O)c2c1C)CCCCC3	·	0.3	-11.8	·	·
CNC(=S)N1N=C(c2ccc(OC)cc2)CC1c1ccc(Cl)cc1Cl (stereo not given)	0.4	0.2	-3.5	0.6	15.2
CC(NC(=O)C1CCN(C(=O)c2ccc(-n3ccc4ccccc43)s2)CC1)c1ccccc1 (stereo not given)	·	·	-4.1	·	·
Cc1ccccc1Nc1nc(N)nc(COC(=O)CCS(=O)(=O)c2ccccc2)n1	-4.3	2.4	-13.1	1.3	31.7*
COc1cccc(N2CCN(c3ncnc4c3[nH]c3ccccc34)CC2C)c1 (stereo not given)	·	0.7	7.8	·	-8.1
O=C(c1ccc(S(=O)(=O)Nc2ccccc2Cl)cc1)N1CCCC1	-0.7	·	·	0.0	·
OCCN1CCN(CC/C=C2/c3ccccc3CSc3ccccc32)CC1	-15.0	·	·	-7.1	·
N#Cc1c(Sc2ncc(C(F)(F)F)cc2Cl)nsc1C/C=N\OCc1c(F)cccc1Cl	57.7*	0.5	1.8	2.3	-4.3
Cc1cc(NC(=O)CCC(=O)N(Cc2ccco2)C2(C(=O)NC3CCCC3)CCCCC2C)no1 (stereo not given)	-2.1	1.0	14.1	2.8	33.7*
Cc1ccc(C)c(SCC(=O)Nc2cc(S(=O)(=O)N3CCOCC3)ccc2C)c1	-2.3	0.5	-5.3	-4.7	53.1*
CN1CCCN(C(=O)CNC(=O)Cc2ccccc2)CC1	-10.7	1.3	8.7	-0.7	1.8
Cc1ccccc1C1=CCN(c2ncc(NC(=O)c3ccc(Cl)cc3)cc2C(=O)O)CC1	·	0.1	-19.0	·	·
CCCOc1ccc(N/C=C/C(=O)c2cc(OC)c(OC)c(OC)c2)cc1	82.6*	-1.4	-8.8	1.5	0.6
CCN1CCN(C2=C(NS(=O)(=O)c3ccc(NC(C)=O)cc3)C(=O)c3ccccc3C2=O)CC1	-16.8	0.4	-1.9	10.7	4.2
